Assay outcomes from PubChem BioAssay.
S-ASM inh – blocks human secretory acid sphingomyelinase; P17405; placental ASM, HMU-PC fluorogenic substrate, 60 min; Potency, µM (series often up to 57.5 µM), without a hit: at the highest dose activity change, negative = inhibition, usual class: inhibitors; 0.006% of 340,000 active; AID 504937; also: potency is read from the fitted curve at half-maximal effect
Target sequence (P17405 47-631 limits assumed): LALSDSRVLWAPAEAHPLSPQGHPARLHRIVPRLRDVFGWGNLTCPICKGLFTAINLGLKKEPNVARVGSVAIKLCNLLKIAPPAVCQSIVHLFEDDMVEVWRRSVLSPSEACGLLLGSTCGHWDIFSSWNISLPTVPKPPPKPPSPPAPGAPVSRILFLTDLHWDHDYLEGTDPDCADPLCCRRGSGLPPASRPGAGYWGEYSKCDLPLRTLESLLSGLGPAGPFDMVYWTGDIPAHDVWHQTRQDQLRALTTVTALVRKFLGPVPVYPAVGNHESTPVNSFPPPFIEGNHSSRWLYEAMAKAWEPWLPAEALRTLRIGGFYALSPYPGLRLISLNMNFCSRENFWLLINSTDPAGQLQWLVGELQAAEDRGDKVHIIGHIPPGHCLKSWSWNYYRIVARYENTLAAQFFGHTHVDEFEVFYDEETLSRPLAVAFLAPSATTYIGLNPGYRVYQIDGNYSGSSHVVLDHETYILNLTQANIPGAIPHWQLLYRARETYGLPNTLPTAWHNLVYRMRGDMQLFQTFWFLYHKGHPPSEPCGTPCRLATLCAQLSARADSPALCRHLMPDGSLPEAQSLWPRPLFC
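Steps: dispense placental human ASM, pin compound, wait 10 min at room temperature, add HMU-PC0 substrate at 9 uM final, incubate 60 min at 37 °C, add stop solution raising pH to 10, read fluorescence.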
KB-3-1 tox – KB-3-1 parental cell cytotoxicity; KB-3-1 viability, CellTiter-Glo ATP luminescence, 72 h; Potency, µM (titrated, usually from 46.1 µM), hits mostly cytotoxic; 1.4% of 400,000 active; AID 1347075; also: potency is read from the fitted curve at half-maximal effect; % is scaled to controls: 0 for no effect and ±100 for the full control effect; nearly all actives have a fitted effect of over 60% in size
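Using CellTiter-Glo luminescence, growth of non-resistant KB-3-1 adenocarcinoma cells is assessed 72 h after pin-tool compound addition at 37 °C. Normalized responses across the concentration series yield fitted curves.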
SW480 rerep – inducers of DNA re-replication in SW480 colon cancer cells; Potency, µM (top dose mostly 46.1 µM), without a hit: top-dose re-replication activation, most hits filed as activators; SW480 DNA re-replication, Hoechst DNA content imaging, 48 h; 1.8% of 340,000 active; AID 624297; also: potency is read from the fitted curve at half-maximal effect; % of control where 0% means no effect; nearly all actives have a fitted effect of over 55% in size
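Compounds, transferred as 23 nL by pin tool, were incubated with cells for 48 hr; DNA content per nucleus was then quantified by Hoechst staining and fluorescence plate imaging.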
MCF10A rerep – inducers of DNA re-replication in MCF 10A breast cells; Potency, µM (doses to about 46.1 µM), for the others: at the top dose activity, positive = re-replication, actives largely listed as activators; 2.9% of 350,000 active; MCF 10A DNA re-replication, Hoechst nuclear intensity, 48 h; also: potency is read from the fitted curve at half-maximal effect; % of control where 0% means no effect; nearly all actives have a fitted effect of over 50% in size
KB-V1 MDR tox – kills drug-selected multidrug resistant KB-V1 cells; Potency, µM (doses to about 46.1 µM), hits mostly cytotoxic; 3.4% of 400,000 active; KB-V1 MDR cells viability, CellTiter-Glo, 72 h; also: potency is read from the fitted curve at half-maximal effect; % is scaled to controls: 0 for no effect and ±100 for the full control effect; nearly all actives have a fitted effect of over 60% in size
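KB-V1 MDR subline cells in DMEM (phenol-red free, 10% FBS) exposed to compounds in qHTS concentration series for 72 h at 37 degrees C. Viability read by CellTiter-Glo luminescence; concentration-effect curves fitted after normalization and correction.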
Giardia killer – Giardia lamblia killing; Giardia lamblia trophozoite viability; activity change, % at 7.66 µM, hits read low; 0.15% of 340,000 active; AID 540267; in the data active = activity change below about -80%; inconclusive = between about -30% and that limit;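 also: parasites exposed to compound for two days anaerobically before the ATP read; % is scaled to controls: 0 for no effect and ±100 for the full control effect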
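Luminescence from cellular ATP indicates surviving trophozoites (100 cells/well) following 48 hrs anaerobic compound treatment at 37 deg C; signal develops 15-30 min at room temperature.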
Numbers without * were called inactive; i = inactive; ? = inconclusive; / = not tested or not shown; [ ] = remark or other dose. Compounds with a hit are over-represented: about 6.9% of the library has one in this group of screens. Unless noted, calls follow the shape of the dose curve; as a rule, active = well fitted curve in the direction sought with a large enough effect; inconclusive = small, poorly fitted or top-dose-only effect, or another doubt; inactive = no such curve, though single readings can be large; an effect the other way counts as inactive or inconclusive.

SMILES	S-ASM inh	KB-3-1 tox	SW480 rerep	MCF10A rerep	KB-V1 MDR tox	Giardia killer
Cc1cc(C)n(-c2nc(Nc3ccccc3C(F)(F)F)nc(-n3nc(C)cc3C)n2)n1	-16.8%	i	?	?	0.92µM*	?
COc1ccc2c(c1)c(=O)c(S(=O)(=O)c1ccccc1)cn2CC(=O)Nc1ccc(C)c(Cl)c1	/	i	/	/	i	/
Cc1ccc(S(=O)(=O)Nc2cc(Cl)c3oc4c(c3c2)C(=O)CC(C)(C)C4)cc1	/	i	/	/	?	/
CCOC(=O)c1c(C)n(-c2ccccc2)c2ccc(OC(=O)c3ccccc3NC(=O)C(C)(C)C)cc12	/	i	/	/	?	/
COc1ccc(Cn2c(SCc3ccc(C(=O)NC4CCCC4)cc3)nc3ccncc32)cc1	/	i	/	/	i	/
O=C(c1ccc2c(c1)OCO2)N1CCN(c2cccc(C(F)(F)F)c2)CC1	0.7%	13µM*	?	11.6µM*	16.4µM*	-9.8
CCC1CCCCN1C(=O)c1nn(-c2ccc(C)cc2)c(=O)c2c1c1ccccc1n2C (centres undefined)	/	i	/	/	?	/
CCOc1ccc(N/C(N)=N/c2nc(CSc3nnc(C)s3)cc(=O)[nH]2)cc1	1.2%	0.731µM*	?	?	?	-11.1
Clc1cc(Br)ccc1OCCCn1ccnc1	1.4%	?	1.1%	15.5%	20.6µM*	-1.4
CCCCC(=O)Nc1ncc(Br)s1	3.9%	i	16.9%	?	i	-5.6
C=C[C@H](CC(C)C)N(Cc1ccccc1)S(=O)(=O)N(Cc1ccccc1)[C@@H](C=C)CC(C)C	-8.8%	i	-2.9%[9.22 µM]	9.2µM*	i	-16.4
COc1ccc(C=NNC(=S)NN=Cc2ccc(OC)c(OC)c2)cc1OC	12.6%	0.461µM*	?	?	0.231µM*	-0.5
NC(N)=NN=C(c1ccc(F)cc1)c1ccc(C(F)(F)F)cc1	-5.4%	3.66µM*	6.51µM*	?	?	5.2
COc1ccc(NC(=O)Nc2cccc([N+](=O)[O-])c2)cc1Cl	-4.5%	i	-1.4%	?	14.6µM*	-10.6
O=C(CCCc1ccccc1)NC(c1ccco1)c1cc(Cl)c2cccnc2c1O (centres undefined)	/	?	/	/	i	/
O=C(O)CCn1c2c(c3ccccc31)C[C@H](NS(=O)(=O)c1ccc(F)cc1)CC2	/	/	7.4%	8.2%	/	/
COc1ccc(C#Cc2c[nH]c(=O)c3cncnc23)cc1OC	/	/	/	/	/	-2.2
CCCCNC(=O)C(CC)Sc1nc2ccccc2c(=O)n1CCc1ccc(OC)c(OC)c1 (centres undefined)	/	i	/	/	i	/
Cc1ccccc1OCCC(=O)Nc1cccc(S(=O)(=O)Nc2ccccc2Cl)c1	-5.7%	?	4.7%	?	11.6µM*	-6.9
CN1CCN(Cc2c(O)ccc3occ(C(=O)c4ccccc4)c23)CC1	-1.4%	i	-0.2%	5.6%	i	4.9
CSCC[C@H](NC(=O)c1cc2c([nH]c3ccccc32)c(-c2ccccc2)n1)C(=O)O	13.9%	i	23.1µM*	0.1%	i	5.4
N#Cc1nc(/C=C/c2ccccc2)oc1NCCCN1CCOCC1	i	i	?	23.1µM*	?	10.0
Cc1ccc(C(=O)NCC(=O)OCc2cc(=O)n3nc(C4CCCCC4)sc3n2)cc1	/	i	/	/	i	/
CC1(c2ccccc2)CC(c2ccccc2)=Nc2ccccc2N1 (centres undefined)	-3.0%	i	3.0%	-28.2%	i	-2.0
COc1ccc(C2c3c(ncn(CCCN4CCOCC4)c3=N)Oc3ccc4ccccc4c32)cc1OC (centres undefined)	-1.6%	i	18.4µM*	13.5%	i	2.5
Cc1c(Cl)cccc1NC(=O)NCCOCCn1c(=O)oc2ccccc21	/	i	/	/	i	/
COc1cc([N+](=O)[O-])ccc1NC(=O)N1CCN(c2cc(-c3noc(C)n3)ccc2C)CC1	/	i	/	/	?	/
CN(Cc1ccc(Br)s1)C(=O)CNC(=O)c1ccc2c(c1)OCO2	-0.3%	i	-8.0%	-1.4%	20.6µM*	-7.6
Cc1ccc(Cl)c(OCCN2CCCC(C)C2)c1 (centres undefined)	5.8%	i	-3.8%	5.9%	?	1.2
